These results are taken from PubChem BioAssay (NCI).

SMILES strings stand for the structures. Compounds without any hit were thinned out: in the full panel of roughly 83,000, 20% have a hit.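 Treatment: one concentration, 48 hours, 96-well format. Scoring: percent growth, with anything below 10 considered active.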 Values without a mark were called inactive. Active and inactive are the calls of the source.

Test systems include HCT-15 colon; HT29 colon; SNB-75 CNS; SNB-19 CNS; U251 CNS; PC-3 prostate; SK-MEL-5 melanoma; UACC-62 melanoma; LOX IMVI melanoma; SK-MEL-28 melanoma.
What all share (experiment): NCI-60 one-dose screen, 48 h (100 = growth as untreated, 0 = no growth, -100 = all killed)
Common to all, as to conditions: 10 µM unless noted

As to `COC(=O)CCC/C=C\C[C@H]1C=CC(=O)/C1=C/C[C@@H](O)CCc1cccc(C(F)(F)F)c1`, the growth in the assay on HCT-15 colon was -5.76% (active); in the assay with HT29 colon, -30.6% (active); in the assay with SNB-75 CNS, 97.9%; in the assay on SNB-19 CNS, 4.49% (active); in the assay on U251 CNS, -84.3% (active); in the assay with PC-3 prostate it was -39% (active). The growth in the assay with SK-MEL-5 melanoma is -83.3% (active); in the assay on UACC-62 melanoma, -60% (active); in the assay with LOX IMVI melanoma it was -64.2% (active); in the assay with SK-MEL-28 melanoma it was -45.9% (active).
As for `O=C(/C=C/c1sc(Cl)nc1Cl)c1ccc(F)cc1`, the growth is 31.2% in the assay on HCT-15 colon; 84.5% in the assay on HT29 colon; 92.5% in the assay on SNB-75 CNS; 90.8% in the assay with SNB-19 CNS; 40.4% in the assay with U251 CNS; 88.5% in the assay with PC-3 prostate. In addition, the growth with SK-MEL-5 melanoma was 93.6%; in the assay on UACC-62 melanoma it was 93.3%; with LOX IMVI melanoma, 0.0946% (active); with SK-MEL-28 melanoma, 97.2%.
Turning to `CCc1nnc(NC(=O)c2nnn(-c3ccccc3)c2-c2ccco2)s1`, the growth was 51.5% in the assay on HCT-15 colon; 109% in the assay with HT29 colon; 89.6% in the assay with SNB-75 CNS; 93.9% in the assay with SNB-19 CNS; 84% with U251 CNS; 64.7% in the assay on PC-3 prostate. For the same compound, the growth in the assay on SK-MEL-5 melanoma is 83.2%; with UACC-62 melanoma, 86.5%; in the assay with LOX IMVI melanoma it was 89%; in the assay on SK-MEL-28 melanoma it was 95.1%.
For `CCOC(=O)C1=C(N)Oc2c(sc3c(C)cccc23)C1c1ccc(Cl)cc1` (stereo not given), the growth with HCT-15 colon is 15%; with HT29 colon it was 14.8%; in the assay with SNB-75 CNS, -9.45% (active); in the assay on SNB-19 CNS, 28.1%; in the assay on U251 CNS, 31.7%; in the assay with PC-3 prostate, 16.6%. Besides, the growth was 39.5% in the assay with SK-MEL-5 melanoma, 12.1% in the assay with UACC-62 melanoma, 36.2% with LOX IMVI melanoma and 53.6% with SK-MEL-28 melanoma.
`CCOC(=O)c1c(C)oc2ncnc(N3CCN(C(=O)COc4ccc(C(C)(C)C)cc4)CC3)c12`: the growth with HCT-15 colon is 79.8%; in the assay with HT29 colon, 90.2%; with SNB-75 CNS, 93.5%; with SNB-19 CNS it was 85.4%; with U251 CNS it was 89.5%; in the assay on PC-3 prostate, 59.3%. The growth was 34.8% with SK-MEL-5 melanoma, 42.9% with UACC-62 melanoma, 75.5% in the assay with LOX IMVI melanoma and 85.4% in the assay on SK-MEL-28 melanoma.
As to `Cc1oc2nc[nH]c(=O)c2c1C(=O)/C=C/c1ccc(Br)cc1`, the growth was -27.4% (active) in the assay with HCT-15 colon; 15.3% in the assay on HT29 colon; -2.44% (active) with SNB-75 CNS; 23.5% with SNB-19 CNS; 12% in the assay with U251 CNS; 25.5% in the assay with PC-3 prostate. Further, the growth is 8.55% (active) in the assay with SK-MEL-5 melanoma, 13.2% in the assay on UACC-62 melanoma, -90.6% (active) with LOX IMVI melanoma and 23.9% in the assay with SK-MEL-28 melanoma.
Turning to `COc1cc(CCC[P+](c2ccccc2)(c2ccccc2)c2ccccc2)c(OC)c(OC)c1OC`, the growth with HCT-15 colon was 68.2%; with HT29 colon, 112%; with SNB-75 CNS, 29.7%; in the assay on SNB-19 CNS, 78%; with U251 CNS, 77.7%; in the assay with PC-3 prostate, 75.6%. For the same compound, the growth with SK-MEL-5 melanoma is 76%; in the assay on UACC-62 melanoma, 31.1%; with LOX IMVI melanoma, 79.2%; with SK-MEL-28 melanoma, 74.4%.
On to `FC(F)(F)c1cc(Nc2ccc3c(OCCCN4CCOCC4)cccc3n2)ccc1Cl`, for which the growth in the assay with HCT-15 colon was -39.8% (active); with HT29 colon, -22.7% (active); in the assay on SNB-75 CNS it was 40.8%; with SNB-19 CNS, 35.9%; in the assay on U251 CNS, 9.5% (active); with PC-3 prostate it was 33.5%. Further, the growth is 69.5% in the assay on SK-MEL-5 melanoma, 55.3% in the assay on UACC-62 melanoma, -37.6% (active) with LOX IMVI melanoma and 41.9% in the assay on SK-MEL-28 melanoma.
Regarding `CCCCNC(=O)Oc1ccc(/C(=C(\C)c2ccc(Cl)cc2)c2ccc(OCCN(CC)CC)cc2)cc1`, the growth with HCT-15 colon was 19.5%; with HT29 colon, -10.2% (active); in the assay with SNB-75 CNS it was 64.9%; in the assay on SNB-19 CNS, 86%; with U251 CNS, 50.7%; with PC-3 prostate, 60.9%. The growth is 78.4% in the assay on SK-MEL-5 melanoma, 74.6% with UACC-62 melanoma, 71.5% in the assay with LOX IMVI melanoma and 74.9% in the assay with SK-MEL-28 melanoma.
In the case of `CCc1cccc2c3c(sc12)C(c1ccc(Cl)cc1)C(C#N)=C(N)O3` (stereo not given), the growth in the assay on HCT-15 colon is 13.8%; with HT29 colon, 6.86% (active); with SNB-75 CNS it was -10.2% (active); in the assay with SNB-19 CNS, 27.1%; with U251 CNS, 24.7%; with PC-3 prostate it was 7.23% (active). Moreover, the growth with SK-MEL-5 melanoma was 29%; in the assay on UACC-62 melanoma, 22.1%; with LOX IMVI melanoma, 26.6%; in the assay with SK-MEL-28 melanoma it was 63.4%.
For `COc1cc(Nc2cn[nH]c2-c2ccc(Cl)cc2)cc(OC)c1OC`, the growth was 35.9% with HCT-15 colon; 15% in the assay on HT29 colon; -9.76% (active) with SNB-75 CNS; 56% with SNB-19 CNS; 35.3% in the assay on U251 CNS; 56.4% in the assay with PC-3 prostate. The growth in the assay with SK-MEL-5 melanoma was 39.1%; with UACC-62 melanoma, 23.2%; with LOX IMVI melanoma, 41.6%; in the assay with SK-MEL-28 melanoma, 46.2%.
Regarding `O=c1c2cccc(Cl)c2sc2c(NCCCNCCO)nc3ccccc3c12`, the growth in the assay on HCT-15 colon is -24.3% (active); with HT29 colon it was -51.7% (active); in the assay with SNB-75 CNS, 51.9%; in the assay on SNB-19 CNS it was 45.7%; in the assay on U251 CNS, 10.8%; with PC-3 prostate it was 41.8%. Also, the growth is 81.8% with SK-MEL-5 melanoma, 66.2% with UACC-62 melanoma, -93.1% (active) with LOX IMVI melanoma and 72.1% with SK-MEL-28 melanoma.
`O=c1c2cc(F)ccc2sc2c(NCCCNCCO)nc3ccccc3c12`: the growth is -9.91% (active) with HCT-15 colon; -53.3% (active) with HT29 colon; 53.8% with SNB-75 CNS; 58.5% in the assay with SNB-19 CNS; 6.22% (active) in the assay on U251 CNS; 25.2% in the assay on PC-3 prostate. Besides, the growth is 70.5% in the assay on SK-MEL-5 melanoma, -39.4% (active) in the assay on UACC-62 melanoma, -94.1% (active) in the assay with LOX IMVI melanoma and 28.1% in the assay with SK-MEL-28 melanoma.
Regarding `CCCCCCn1c(-c2ccc(C(=O)O/N=C(\N)c3ccc(OC)cc3)cc2)nc(-c2ccccc2)c1-c1ccccc1`, the growth is -41.1% (active) in the assay with HCT-15 colon; 22% with HT29 colon; -20.3% (active) in the assay with SNB-75 CNS; 32.5% in the assay on SNB-19 CNS; -42.9% (active) in the assay with U251 CNS; 3.94% (active) with PC-3 prostate. Besides, the growth with SK-MEL-5 melanoma was 49.9%; with UACC-62 melanoma, 18.1%; with LOX IMVI melanoma it was -91.6% (active); with SK-MEL-28 melanoma it was 42.1%.
